From PubChem BioAssay AID720706 (Broad Institute, 2013) come the findings set out here.

Values joined by “and” are separate entries in the source; they are usually repeats but may differ in a detail not shown here. Equal entries are not always repeated. Screen size: about 350,000 compounds; about 5,500 (1.6%) were called active.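 Rule for the calls: active = significant combined selectivity score with lowered wild-type GFP, culture density cut under 30%, mutant RFP and density less affected; inactive = any of these conditions unmet.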 What follows is part of a selection rich in actives, with near analogues and random picks from the rest. A structure can be active in one record and inactive in another.

The assay can be described thus: reduced GFP signal of wild-type E. coli, primary screen, bacterial rRNA inhibitor project, GFP/RFP fluorescence, OD600, single point (AID 720706). The settings on record: E. coli WT GFP vs humanized-ribosome RFP mutants, 24 h; GFP signal change (wild-type ribosome): stronger effect = lower value, DMSO median 0, no signal -100; OD600 change: measured here: OD600 growth, DMSO median 0, no signal -100; RFP signal change: measured here: RFP humanized mutant strains, DMSO median 0, no signal -100, concentration not given here.
For `CN1C(=O)c2cc(NC(=O)c3ccc(Cl)cc3)ccc2OC[C@H]2O[C@H](CC(=O)O)CC[C@H]21`, the GFP signal change (wild-type ribosome) was 1.69% (inactive), the OD600 change stood at 1.68% and the RFP signal change is -1.26%.
Regarding `NC(=O)c1ccccc1N(Cc1ccccc1)S(=O)(=O)c1ccccc1`, the GFP signal change (wild-type ribosome) was -4.05% (inactive), the OD600 change is -16.6% and the RFP signal change was -0.699%.
Regarding `Oc1ccc(-n2nnnc2SCc2c(F)cccc2Cl)cc1`, the GFP signal change (wild-type ribosome) was -53.5% (inactive), the OD600 change is -72.8% and the RFP signal change is -14.2%.
On to `C[C@@H]1CN([C@@H](C)CO)C(=O)CCCn2nncc2CO[C@H]1CN(C)C(=O)Nc1ccc(C(F)(F)F)cc1`, for which the GFP signal change (wild-type ribosome) is -16.6% (active) and -54% (inactive); the OD600 change was -10.2% and -56.3%; the RFP signal change is 5.18% and -10.9%.
Take `O=C(c1cccc(F)c1)N1CC(=O)N2[C@H](C1)[C@@H](c1ccc(C#Cc3ccc(F)cc3)cc1)[C@@H]2CO`: the GFP signal change (wild-type ribosome) is 1.74% (inactive), the OD600 change turned out to be -7.67% and the RFP signal change is 4.35%.
For `CC(=O)N1N=C(c2ccccc2)OC1c1cccnc1` (stereo unspecified), in that order: 9.41% (inactive), -5.18% and -3.3%.
For `CS(=O)(=O)N(CC(=O)N1CCN(Cc2ccccc2)CC1)c1ccc2c(c1)OCCO2`, in that order: 3.15% (inactive), 8.73% and -8.62%.
With `Cc1ccc(F)c(NC(=O)CCOc2ccccc2C)c1`, the GFP signal change (wild-type ribosome) is -19.4% (active), the OD600 change is -1.12% and the RFP signal change is 1.17%.
For `CCOc1ccc(NC(=O)CC2C(=O)N(c3ccccc3)C(=O)N2CCOC)cc1` (stereo unspecified), in that order: -0.19% (inactive), 4.93% and -3.42%.
For `COc1ccc(CNC(=O)C2CCN(C(=O)c3ccco3)CC2)cc1`, the GFP signal change (wild-type ribosome) is -1.02% (inactive), the OD600 change turned out to be 2.41% and the RFP signal change is 0.192%.
In the case of `COc1ccc(NC(=O)Nc2ccc3c(c2)C(=O)N([C@H](C)CO)C[C@H](C)[C@@H](CN(C)Cc2ccc(C(=O)O)cc2)OCCCC[C@H](C)O3)cc1`, the GFP signal change (wild-type ribosome) is -0.806% (inactive), the OD600 change is -1.43% and the RFP signal change came out at -1.16%.
Regarding `COc1ccc2c3c([nH]c2c1)[C@@H](CO)N(C(=O)CC1CC1)CC31CCN(Cc2cccnc2)CC1`, the GFP signal change (wild-type ribosome) was 1.59% (inactive), the OD600 change is 3.97% and the RFP signal change stood at 3.46%.
Turning to `COCCCNC(=O)/C=C/c1ccc(OCc2c(F)cccc2Cl)cc1`, the GFP signal change (wild-type ribosome) is -4.38% (inactive), the OD600 change amounted to -2.58% and the RFP signal change was -3.12%.
For `Cc1ccc(C(=O)C[n+]2cc(-c3ccccc3)n3c2CCCCC3)cc1`, the GFP signal change (wild-type ribosome) was -44.5% (inactive), the OD600 change was determined as -43.4% and the RFP signal change turned out to be 50.7%.
In the case of `C[C@@H]1CN([C@H](C)CO)C(=O)c2cc(-c3cccc(F)c3)cnc2O[C@H]1CN(C)C(=O)Nc1ccccc1F`, the GFP signal change (wild-type ribosome) was -2.5% (inactive), the OD600 change is -5.06% and the RFP signal change was -1.42%.
As to `O=C(CC1CC1)N1CC(=O)N2[C@H](CO)[C@H](c3ccc(C#Cc4ccc(F)cc4)cc3)[C@@H]2C1`, the GFP signal change (wild-type ribosome) is -21.5% (inactive), the OD600 change turned out to be -61.2% and the RFP signal change is 15.4%.
`CC(C)(C)c1ccc(S(=O)(=O)NCC2CCN(C(=O)C(=O)c3cc4ccccc4o3)CC2)cc1`: the GFP signal change (wild-type ribosome) is -0.31% (inactive), the OD600 change was 0.126% and the RFP signal change is 0.99%.
With `O=C(C[C@H]1C=C[C@H](NC(=O)C2CCOCC2)[C@@H](CO)O1)NCC1CC1`, the GFP signal change (wild-type ribosome) is -0.532% (inactive), the OD600 change was 2.38% and the RFP signal change was 0.125%.
In the same order, the values of `CC(=O)O[C@]1(C(C)=O)CC[C@H]2[C@@H]3C=C(C)C4=CC(=O)CC[C@]4(C)[C@H]3CC[C@@]21C` are -55.8% (inactive), -76.8% and -10.6%.
`COCC(=O)N1CC(=O)N2[C@H](CO)[C@@H](c3ccc(C#CC4CCCCC4)cc3)[C@@H]2C1`: the GFP signal change (wild-type ribosome) was -1.52% (inactive), the OD600 change was -39.4% and the RFP signal change is 13.9%.
For the compound `Cc1cccc(CNS(=O)(=O)c2ccc(-c3cnc(C4CC4)o3)cc2)c1`, the GFP signal change (wild-type ribosome) was -28.7% (active), the OD600 change is -23% and the RFP signal change turned out to be -6.22%.
Take `C/C=C/c1ccc(C2[C@H]3CNC[C@@H]2N3Cc2cccc(OC)c2)cc1` (stereo partly specified): the GFP signal change (wild-type ribosome) was -0.328% (inactive) and 2.3% (inactive); the OD600 change was 8.38% and 9.5%; the RFP signal change is 6.71% and 2.48%.
Turning to `O=C(/C=C\c1cn(-c2ccccc2)nc1-c1cccs1)N1CCOCC1`, the GFP signal change (wild-type ribosome) is -25.3% (active), the OD600 change is -11.3% and the RFP signal change was determined as -10.9%.
`O=C(CCc1ccccc1F)N1CCN(c2ccccc2)CC1`: the GFP signal change (wild-type ribosome) was -5.11% (inactive), the OD600 change was -5.09% and the RFP signal change came to -0.63%.
With `CN1CCN(CCNC(=O)Nc2ccc([N+](=O)[O-])cc2)CC1`, the GFP signal change (wild-type ribosome) is 3.04% (inactive), the OD600 change is -6.09% and the RFP signal change was -2.6%.
As for `O=C(C[C@H]1C=C[C@H](NC(=O)C2CCC2)[C@H](CO)O1)NCCCN1CCOCC1`, the GFP signal change (wild-type ribosome) is 1.78% (inactive), the OD600 change was found to be 4.36% and the RFP signal change is -0.385%.
In the same order, the values of `CN1C(=O)c2cc(NC(=O)c3ccccc3)ccc2OC[C@@H]2O[C@@H](CC(=O)NC3CCCC3)CC[C@H]21` are 0.592% (inactive), 4.01% and 0.386%.
Turning to `CCCCCn1nnnc1C1c2ccccc2C(=O)N1Cc1ccco1` (stereo unspecified), the GFP signal change (wild-type ribosome) was -4.73% (inactive), the OD600 change is -2.58% and the RFP signal change was found to be -0.015%.
Regarding `C[C@H](CO)N1C[C@H](C)[C@H](CN(C)C(=O)C2CCOCC2)Oc2ncc(C#Cc3ccccc3F)cc2C1=O`, the GFP signal change (wild-type ribosome) is 4.96% (inactive), the OD600 change is 16.6% and the RFP signal change amounted to -0.455%.
For `CCCN(C)C[C@@H]1OCCCC[C@@H](C)Oc2ccc(NC(=O)CCCN(C)C)cc2C(=O)N([C@H](C)CO)C[C@@H]1C`, in that order: -2.58% (inactive), 6.85% and -0.525%.
For `COc1ccc(C#Cc2cnc3c(c2)C(=O)N([C@H](C)CO)C[C@H](C)[C@H](CN(C)S(=O)(=O)c2ccc(F)cc2)O3)cc1OC`, the GFP signal change (wild-type ribosome) is -1.5% (inactive), the OD600 change was 6.11% and the RFP signal change is 0.148%.
For the compound `COc1cccc(/C=C/C(=O)Nc2ccc3c(c2)OCCO3)c1`, the GFP signal change (wild-type ribosome) is -29.5% (active), the OD600 change was -2.39% and the RFP signal change amounted to 4.27%.
For `C[C@H]1CCCCO[C@H](CN(C)Cc2ccccc2)[C@@H](C)CN([C@@H](C)CO)C(=O)c2cc(NS(C)(=O)=O)ccc2O1`, in that order: 2.67% (inactive), 3.64% and -3.91%.
In the same order, the values of `CCNc1ccc(C(=O)OCC(=O)N2c3ccccc3NC(=O)C2(C)C)cc1[N+](=O)[O-]` are -25.9% (active), -16.2% and -4.1%.
In the same order, the values of `Cn1c(CNC(=O)c2ccco2)nnc1SCC(=O)N1CCN(c2ccccc2)CC1` are 4.73% (inactive), 14.2% and -0.921%.
In the case of `C[C@H](CO)N1C[C@H](C)[C@@H](CN(C)S(=O)(=O)c2ccc(Cl)cc2)Oc2ccc(NS(=O)(=O)c3cccs3)cc2CC1=O`, the GFP signal change (wild-type ribosome) was -3.83% (inactive), the OD600 change was -15.4% and the RFP signal change is 2.4%.
For the compound `Cc1cc2c(cc1C)[n+](C)cn2CC(O)COCC1CC=CCC1` (stereo unspecified), the GFP signal change (wild-type ribosome) was -29.3% (active), the OD600 change is -16.1% and the RFP signal change was 3.07%.
For `C[C@@H]1CCCCO[C@H](CN(C)C(=O)CCCN(C)C)[C@@H](C)CN([C@@H](C)CO)C(=O)c2cc(NC(=O)c3ccncc3)ccc2O1`, the GFP signal change (wild-type ribosome) was 3.33% (inactive), the OD600 change is 12.1% and the RFP signal change is -1.91%.
On to `Cc1ccc(Cn2nnc3c(=O)[nH]c(C4CCN(S(=O)(=O)/C=C/c5ccccc5)CC4)nc32)cc1`, for which the GFP signal change (wild-type ribosome) is -1.02% (inactive), the OD600 change was -8.59% and the RFP signal change was 5.14%.
With `O=S1(=O)N=C(N(CCO)/N=C/c2ccccc2F)c2ccccc21`, the GFP signal change (wild-type ribosome) was -21.1% (active), the OD600 change was -9.01% and the RFP signal change is 2.34%.
With `CC[C@H]1OC(=O)[C@H](C)[C@@H](O[C@H]2C[C@@](C)(OC)[C@@H](O)[C@H](C)O2)[C@H](C)[C@@H](O[C@@H]2O[C@H](C)C[C@H](N(C)C)[C@H]2O)[C@](C)(O)C[C@@H](C)[C@@H]2N[C@@H](COCCOC)O[C@H]([C@H]2C)[C@]1(C)O`, the GFP signal change (wild-type ribosome) was -22.6% (active), the OD600 change came out at -9.78% and the RFP signal change was determined as 5.64%.
In the case of `CO[C@@H]1CN(C)C(=O)c2cc(NC(=O)C3CCCCC3)ccc2OC[C@@H](C)N(C(=O)Nc2ccc(C(F)(F)F)cc2)C[C@H]1C`, the GFP signal change (wild-type ribosome) was -0.109% (inactive) and 1.77% (inactive); the OD600 change was 2.19% and -2.79%; the RFP signal change was 2.17% and 2.36%.
